Assay outcomes: PubChem, several laboratories
FAS-TE inh = blocks the thioesterase domain of human fatty acid synthase; P49327; recombinant FAS-TE, OMFH fluorogenic substrate, fluorescence endpoint; inhibition, % at 15 µM; actives 0.67% (n = 360,000); AID 602261;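 active = compounds whose normalised, plate-corrected inhibition of enzyme fluorescence in the single-dose primary screen is 50% or more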;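 also: 0% = DMSO with enzyme and 100% = substrate without enzyme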
KLK7 zymogen act = activates the human kallikrein-7 zymogen; P49862; purified proKLK7, EDANS-DABCYL substrate fluorescence; 100% is mature enzyme control, 0% vehicle; activation, % at 7 µM; actives 0.9% (n = 370,000); AID 652039;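 active = activation above the mean of all tested compounds plus 3 SD, computed per campaign excluding outliers beyond control limits, cut at about 13% in these data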
Target sequence (P49862 whole entry, looked up): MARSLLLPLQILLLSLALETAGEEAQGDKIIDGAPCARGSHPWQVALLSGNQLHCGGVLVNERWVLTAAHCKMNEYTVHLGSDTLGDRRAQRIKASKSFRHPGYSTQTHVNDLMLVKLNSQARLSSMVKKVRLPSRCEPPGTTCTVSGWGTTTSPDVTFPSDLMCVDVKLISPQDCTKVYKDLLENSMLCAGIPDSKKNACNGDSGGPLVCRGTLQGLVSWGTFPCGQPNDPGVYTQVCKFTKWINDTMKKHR
GAA850 FXN act = increases GAA850 frataxin promoter reporter activity | HEK293 lucGAA850 FXN promoter luciferase reporter, 24 h; percent of 10 µM SAHA response | actives 0.56% (n = 360,000) | activation, % at 6 µM;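 active = activation above the average of all compounds screened plus 3 SD, cutoff fixed separately per campaign, cut at about 7.5% in these data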;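 also: 0% = DMSO wells and 100% = 10 µM SAHA wells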
SMARCA2 act = SMARCA2 function activation, primary screen | MG213 cells, MMTV-luciferase reporter, dexamethasone, overnight | activation, % at 9.1 µM | actives 1% (n = 370,000) | AID 652017; in the data active = activation above about 7.8%;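 also: 0% = vehicle wells and 100% = reference activator wells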
proKLK7 act conf = proKLK7 activation, confirmation. shares compounds with KLK7 zymogen act. purified proKLK7, EDANS-DABCYL substrate fluorescence; scaled: vehicle 0, mature enzyme 100. activation, % at 7 µM. actives 68% (n = 3,200);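 active = activation, as change over the incubation, above the mean of all tested compounds plus 3 SD, cut at about 13% in these data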
EDANS-DABCYL int = counter-screen for kallikrein-7 activators: EDANS-DABCYL optical interference; actives 80% (n = 3,200); activation, % at 7 µM; EDANS-DABCYL substrate fluorescence interference, no enzyme, 4 h; solvent 0%, active enzyme control 100%; AID 686952; shares compounds with KLK7 zymogen act;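 active = activation above the all-compound mean plus 3 SD, ignoring values outside control-based bounds, cut at about 4.8% in these data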;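 also: value is the 4 h activation minus the activation read at time zero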
EDANS interf = counter-screen for kallikrein-7 activators: EDANS-DABCYL interference, dose response. EC50, µM. AID 720493. shares compounds with KLK7 zymogen act. EDANS-DABCYL peptide fluorescence interference, no enzyme. actives 20% (n = 250);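 active = compounds that raise the fluorescence signal in this interference counterscreen, with EC50 at or below 10 µM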;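 also: intact quenched peptide substrate alone read at 355 nm excitation and 520 nm emission; signal is fluorescence gain from T0 to T4 after four hours at room temperature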
Numbers without * were called inactive; nt = not tested or not shown. A selection: hits, their analogues and other compounds. The true share with any hit is near 2.9%.

SMILES | FAS-TE inh | KLK7 zymogen act | GAA850 FXN act | SMARCA2 act | proKLK7 act conf | EDANS-DABCYL int | others
Cc1coc2c1c(C)cc1oc(=O)c(CC(=O)NCCC(=O)O)c(C)c12 | -7 | 30* | 1 | -3 | 64* | 75*
O=C(CSc1nc2ccccc2c(=O)n1-c1ccccc1)N1CCc2ccccc2C1 | 22 | 0 | 1 | -1 | nt | nt
O=C(O)c1cc2nccc(-c3ccco3)n2n1 | -8 | 18* | 2 | 2 | 23* | 22*
COc1ccc(OC)c(/C=N/NC(=O)c2ccc(=O)[nH]n2)c1 | -7 | 16* | 2 | 0 | 17* | 20*
CCCN1CCC(NC(=O)C2CCCCC2C(=O)O)CC1 (centres undefined) | -4 | 0 | -1 | 4 | nt | nt
CCOc1ccccc1Oc1c(C)oc2cc(OC(=O)c3ccco3)ccc2c1=O | 10 | 28* | 1 | 0 | 272* | 238*
Cc1ccc(C=Nc2ccccc2C(N)=O)s1 | -9 | 17* | 3 | 0 | 12 | 14*
CC(=O)Oc1ccc(-c2cc3c(OC(C)=O)cc(OC(C)=O)cc3oc2=O)cc1 | -4 | 80* | -2 | 3 | 63* | 72*
COc1ccc(OC)c(N=c2oc3cc(O)ccc3cc2C(N)=O)c1 | -7 | 14* | 0 | 4 | 12 | 15*
CN(Cc1ccc(Cl)cc1Cl)C(=O)CN1C(=O)NC2(CCCC2)C1=O | -4 | 0 | -2 | -1 | nt | nt
COc1ccc(/C=C2\CCc3c2nc2ccccc2c3C(=O)O)cc1OC | -13 | 16* | -1 | 2 | 55* | 65*
CC(c1nc2ccccc2[nH]1)n1c(=O)c(-c2cccnc2)nc2ccccc21 (centres undefined) | nt | -2 | nt | -1 | nt | nt
Cc1ccc(C2C=C(c3ccccc3)Nc3nc(N4C(=O)CCC4=O)nn32)cc1 (centres undefined) | -2 | 91* | 0 | -2 | -53 | -90
C=CCOC(=O)C1=C(C)NC(SCC(=O)N(CC)CC)=C(C#N)C1c1ccccc1 (centres undefined) | 5 | 0 | -1 | -6 | nt | nt
O=C(Oc1ccc2ccc(=O)oc2c1)c1ccc([N+](=O)[O-])cc1 | -2 | 45* | 0 | -3 | 593* | 573*
CC1(C)CC(=O)C(C2(O)C(=O)N(Cc3ccccc3)c3ccccc32)CO1 (centres undefined) | 0 | 0 | 1 | -3 | nt | nt
CN(CCC#N)C(=O)COC(=O)c1cc(Cl)cc(Cl)c1N | -2 | 16* | 0 | -1 | 12 | 11*
CCOC(=O)c1[nH]c2ccc(OC)cc2c1NC(=O)CCN1CCSCC1 | -12 | 17* | -1 | -3 | 11 | 10*
CCOC(=O)c1sc(NC(=O)c2ccc(S(=O)(=O)N3CCCCCC3)cc2)nc1-c1ccccc1 | 46 | 0 | 0 | 2 | nt | nt
CC(C)NC(=O)C1C(c2ccc(C(F)(F)F)cc2)=Nc2ccccc2N1C(=O)c1ccccc1 (centres undefined) | nt | -1 | nt | -2 | nt | nt
C=CCNC(=O)c1ccc([N+](=O)[O-])c(Cl)c1 | 0 | 1 | -1 | 2 | nt | nt
Cc1nc(OCC(C)C)c2sc3nc4c(cc3c2n1)COC(C)(C)C4 | 0 | 0 | 2 | 8 | nt | nt
CCC(Sc1nc2ccccc2c(=O)n1CCN1CCOCC1)C(=O)NCc1cccnc1 (centres undefined) | -6 | 0 | -2 | 0 | nt | nt
CCN(C(=O)COC(=O)c1cc(-c2ccc(C)o2)nc2ccccc12)C1CCS(=O)(=O)C1 (centres undefined) | 1 | 174* | 3 | -1 | 202* | 187*
COc1cccc(N2CC(=O)N(NC(=O)CSc3nc(C)cc(C)c3C#N)CC2=O)c1 | 5 | 71* | -1 | -2 | 42* | 45*
SMILES | FAS-TE inh | KLK7 zymogen act | GAA850 FXN act | SMARCA2 act | proKLK7 act conf | EDANS-DABCYL int | others
COc1ccccc1NC(=O)/C=C/c1cc([N+](=O)[O-])ccc1OC(F)F | 4 | 1 | 2 | 1 | nt | nt
Cc1ccc(SC2=C(C(=O)O)CCCC2)cc1 | -5 | 0 | -1 | -2 | nt | nt
COc1cccc(C(=O)N/N=C/c2ccc(Oc3ccc([N+](=O)[O-])cn3)c(OC)c2)c1 | 18 | 0 | -3 | -3 | nt | nt
Cc1ccc(Cl)cc1N1CCN(CC(O)COCc2ccco2)CC1 (centres undefined) | 1 | 1 | 1 | -4 | nt | nt
c1ccc(-c2noc(-c3cccc4ccccc34)n2)cc1 | 24 | -3 | 3 | 6 | nt | nt
COc1cc(C=Nc2ccccc2C(=O)Nc2ccccc2)cc(OC)c1OC | -3 | 19* | 3 | 0 | 18* | 22*
Fc1ccc(/C=N/N2CCOCC2)c(F)c1 | -6 | 0 | 1 | 1 | nt | nt
O=C(CSc1nc(-c2ccccc2)ns1)NCC1CCCO1 (centres undefined) | 0 | 1 | 4 | 5 | nt | nt
CNc1cnc(-c2ccsc2)cn1 | -3 | 15* | 5 | 1 | 12 | 12*
CCC(=O)Oc1c(C(=O)CC)cc2c(C)cc(=O)oc2c1C | 1 | 540* | -4 | -3 | 810* | 812*
COC(=O)CSc1nc2ccccn2c(=O)c1C=O | -4 | 59* | 3 | 4 | 77* | 69*
CCCn1c(SCC(=O)Nc2nc3ccccc3s2)nc2c1c(=O)n(C)c(=O)n2C | -2 | 0 | -2 | 0 | nt | nt
COc1cc(C(Nc2ccccn2)c2c(NC(=O)c3ccco3)sc(C)c2C)cc(OC)c1OC (centres undefined) | 27 | 26* | 6 | -1 | -34 | -32
CCCc1cc(NCCCN(C)C)n2c(nc3ccccc32)c1C#N | -2 | 83* | 2 | -1 | 12 | 20*
Cc1sc2nc(CSC(C)C(=O)Nc3ccccn3)[nH]c(=O)c2c1C (centres undefined) | -2 | -1 | 2 | -1 | nt | nt
CCCc1cc(=O)n2[nH]c(-c3cccc(Br)c3)cc2n1 | 1 | 0 | 4 | 1 | nt | nt
CCn1cc(C(=O)NCc2ccco2)c(=O)c2cc(S(=O)(=O)N3CCc4ccccc4C3)ccc21 | 47 | -1 | -2 | -2 | nt | nt
Cc1nc2nc(-c3ccc(Cl)cc3)cn2nc1C | -7 | 53* | -2 | 6 | 75* | 79*
CCc1cc(=O)oc2c(CN3CCN(C)CC3)c(O)ccc12 | -2 | 38* | -1 | 1 | 72* | 71*
CCCn1c(CCC(=O)O)ccc1-c1cccs1 | -5 | 3 | -1 | -2 | nt | nt
CCOc1cc(C(=O)Nc2ccc(S(=O)(=O)N3CCCCC3)cc2)ccc1OCC(=O)N1CCOCC1 | 4 | 20* | 1 | -1 | 14* | 15*
CCc1c(C)c2cc(Cl)c(O)c(CN(C)C)c2oc1=O | -8 | 80* | 5 | -3 | 66* | 67*
O=C(O)CC(C(=O)OC1CCCCC1)N1CCOCC1 (centres undefined) | -8 | nt | -2 | nt | nt | nt
CN(C)C(CNC(=O)c1cc(-c2ccco2)nc2ccccc12)c1ccccc1 (centres undefined) | 1 | 31* | -1 | 2 | 1 | 1
